From PubChem BioAssay (NCI)
Compounds without any hit were thinned out: in the full panel of roughly 83,000, 20% have a hit.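 Values shown are percent growth following 48 h exposure of cells in 96-well plates to a single concentration of compound; below 10 was considered active.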 A number with no mark means an inactive call. Calls of active or inactive are those of the source.

How the values were obtained:
Assay in all cases: NCI-60 one-dose screen, 48 h (100 = growth as untreated, 0 = no growth, -100 = all killed)
Conditions in all cases: 10 µM unless noted
NCI-H23 lung = test system: NCI-H23 lung
NCI-H226 lung = test system: NCI-H226 lung
NCI-H322M lung = test system: NCI-H322M lung
HOP-62 NSCLC = test system: HOP-62 NSCLC
NCI-H460 lung = test system: NCI-H460 lung
HOP-92 NSCLC = test system: HOP-92 NSCLC
NCI-H522 lung = test system: NCI-H522 lung
A549/ATCC NSCLC = test system: A549/ATCC NSCLC
786-0 renal = test system: 786-0 renal
COLO 205 colon = test system: COLO 205 colon
DU-145 prostate = test system: DU-145 prostate
K-562 leukemia = test system: K-562 leukemia
MALME-3M melanoma = test system: MALME-3M melanoma
MDA-MB-231 breast = test system: MDA-MB-231 breast
SF-268 CNS = test system: SF-268 CNS
SF-295 CNS = test system: SF-295 CNS
SF-539 CNS = test system: SF-539 CNS
UACC-257 melanoma = test system: UACC-257 melanoma
M14 melanoma = test system: M14 melanoma

SMILES | growth (NCI-H23 lung) | growth (NCI-H226 lung) | growth (NCI-H322M lung) | growth (HOP-62 NSCLC) | growth (NCI-H460 lung) | growth (HOP-92 NSCLC) | growth (NCI-H522 lung) | growth (A549/ATCC NSCLC) | growth (786-0 renal) | growth (COLO 205 colon) | growth (DU-145 prostate) | growth (K-562 leukemia) | growth (MALME-3M melanoma) | growth (MDA-MB-231 breast) | growth (SF-268 CNS) | growth (SF-295 CNS) | growth (SF-539 CNS) | growth (UACC-257 melanoma) | growth (M14 melanoma)
CCNC(=O)c1[nH]cc(-c2ccc(OC)cc2)c1-c1cc(OC)c(OC)c(OC)c1 | 60.3% | 83% | 51.6% | 45% | 13.7% | 8.85% (active) | 17.6% | 51.1% | 47.5% | 32.5% | 69.3% | 12.1% | 35.4% | 74.5% | 58.8% | 30.3% | 29.1% | 81.3% | 51.4%
COc1cc(NCCCN(CC(C)C)C2CCCC2)c2ncccc2c1 | 62.5% | 58.3% | 101% | 82.9% | 54.8% | 59.5% | 60% | 79% | 58.2% | 65.1% | 83.4% | 39.2% | 92.1% | 74.8% | 87.5% | 87.4% | 88.8% | 89.4% | 85.7%
CS(=O)(=O)c1ccc(-c2cc3c(oc2=O)-c2ccccc2OC3O)cc1 (stereo not given) | 90.3% | 74.7% | 107% | 94.9% | 91.7% | 38.1% | 92.7% | 104% | 88.7% | 114% | 87.1% | 81% | 101% | 98.7% | 96.6% | 75.7% | 90.2% | -3.93% (active) | 101%
COc1cccc(CCC(=O)c2cc3c(N)c(C(=O)Nc4ccccc4)sc3nc2C)c1 | 67.9% | 71.5% | 52.7% | 45.1% | 11.7% | 74.2% | 37.5% | 39.6% | 50.2% | 37.1% | 65.8% | 12.2% | 27% | 44.9% | 53.4% | 24.9% | 23.9% | 63.3% | 23.3%
CCN1C(=O)/C(=c2\sc3n(c2=O)NC2C(N=3)N(CC)C(=O)N2CC)c2ccccc21 (stereo not given) | 38.5% | 102% | 47% | 43.1% | 18% | 21.6% | 15% | 38.9% | 38.2% | 14.8% | 17.8% | 10.2% | 36.7% | 19.9% | 63.9% | 16.4% | -18.6% (active) | 82.5% | 38%
COc1ccc(-c2nc(N/N=C/c3cccc(Br)c3)nc(N3CCOCC3)c2C#N)cc1 | 103% | 75.8% | 88.5% | 79.1% | 31.8% | 82% | 70.6% | 62.2% | 35.6% | 40.8% | 49.8% | 3.14% (active) | 7.31% (active) | 72.2% | 81.4% | 54.2% | 55.9% | -17.9% (active) | 24.8%
Clc1ccc(N2N=C(c3cccc(Nc4ccncc4)c3)CC2c2ccc(Br)cc2)cc1 (stereo not given) | 57.1% | 92.2% | 66.2% | -39.3% (active) | -82.6% (active) | 60.3% | -13.2% (active) | 16.7% | 105% | -48.7% (active) | 24.8% | 1.38% (active) | -40.5% (active) | 31.8% | 72.2% | -69% (active) | 83.8% | 77.8% | 107%
COc1ccc(NC(=O)c2sc3nc(C)c(C(O)c4ccc(OC)cc4)cc3c2N)cc1 (stereo not given) | 36.2% | 63.5% | 51.3% | 31.8% | 9.03% (active) | 57.6% | 5.14% (active) | 23% | 53.3% | -6.28% (active) | 25.6% | 9.99% (active) | 63.7% | 22.1% | 42% | -1.07% (active) | -11.4% (active) | 60.4% | 24.7%
CC1(C)CN(Cc2ccccc2)CCN1Cc1ccccc1 | 104% | 95% | 103% | 108% | 106% | 96.3% | 91.8% | 89.5% | 99.6% | 112% | 114% | 98.8% | 116% | 101% | 105% | 101% | 107% | 89.1% | 107%
CCN(CC)CCCC(Nc1c2ccc(Cl)cc2nc2ccc(OC)cc12)c1ccc(Cl)cc1 (stereo not given) | 62.1% | 37% | -17.1% (active) | 25.4% | -69.2% (active) | 7.29% (active) | -68.7% (active) | -42.5% (active) | -84% (active) | -73.8% (active) | 23.8% | -58.2% (active) | -82.3% (active) | -59.1% (active) | 14.2% | -85.7% (active) | -90.9% (active) | -86.7% (active) | -89% (active)
COc1ccccc1N1CCN(C(=O)c2ccc3nc(NC(=O)c4ccc(NCCc5ccccc5)c([N+](=O)[O-])c4)sc3c2)CC1 | 81.9% | 87.4% | 91.5% | 82.9% | 86.5% | 81.9% | 80.4% | 91.3% | 110% | 100% | 68.7% | 86% | 45.6% | 75.7% | 67.6% | 102% | 99.7% | 72.7% | 64.4%
O=S(=O)(NCCCNc1nccc(-c2c(-c3ccc(F)c(O)c3)nc3sccn23)n1)c1ccc(F)cc1 | 2.45% (active) | 11% | 5.97% (active) | 19.9% | 6.31% (active) | 6.16% (active) | -9.08% (active) | 10.2% | 14.1% | 11.5% | 11.5% | 3.41% (active) | -14.7% (active) | -23.1% (active) | 9.56% (active) | -12.1% (active) | 18.5% | -10% (active) | 6.75% (active)
COc1cc(OC)c(/C=C/C(=O)c2ccc(Nc3ncnc4ccccc34)cc2)c(OC)c1 | 17% | -17.3% (active) | 11.5% | -54.5% (active) | -23.1% (active) | -16.4% (active) | -51.4% (active) | 12.2% | -13.2% (active) | 6.02% (active) | -26.5% (active) | 4.41% (active) | -39.8% (active) | -19.9% (active) | -71.9% (active) | -47.7% (active) | -56.6% (active) | -12% (active) | -15.5% (active)
S=c1[nH]cccc1-c1nnc2n1Nc1nc3ccccc3cc1CS2 | 90.7% | 91.1% | 101% | 90.1% | 99.6% | 99.5% | 89% | 110% | 100% | 111% | 120% | 99.5% | 97.1% | 92.9% | 101% | 112% | 96.1% | 110% | 101%
c1ccc(N2N=C(c3cccc(Nc4ccncc4)c3)CC2c2ccc3c(c2)OCO3)cc1 (stereo not given) | 61.1% | 77.7% | 42.7% | 23.5% | -48.5% (active) | 25.6% | 17.9% | 21.1% | 81% | -53% (active) | 16.4% | 4.94% (active) | -22.6% (active) | 37.7% | 29.9% | -17.1% (active) | 9.86% (active) | 27.2% | 93.1%
